Most compounds without a hit are left out; they make up all but 19% or so of the library.
HepG2 viability: qHTS for Inhibitors of TGF-b: Cytotox Counterscreen; HepG2 CAGA-GFP viability, ATP luminescence, 18 h; AID 588856, 2011; actives 0.76% (n = 410,000); Potency, µM (doses to about 46.1 µM), inactives show at the top dose activity change, negative = cytotoxicity, most hits filed as cytotoxic; note: potency is the fitted concentration of half-maximal effect
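CellTiter-Glo luminescence gave cytotoxicity after 18 hours at 37 degrees C. The cells were HepG2 CAGA-GFP in 1% FBS DMEM, stimulated with 500 pg/mL TGF-beta after compound addition. %Activity was normalised to no-cell wells (complete cell-killing) and DMSO (no toxicity), and curves were fitted and classified.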
ASM inhibitor: Inhibitors of Secretory Acid Sphingomyelinase (S-ASM): qHTS; Sphingomyelin phosphodiesterase (Homo sapiens), P17405; placental ASM, HMU-PC fluorogenic substrate, 60 min; Potency, µM (series often up to 57.5 µM), for inactives: top-dose activity change, negative = inhibition, hits mostly inhibitors; actives 0.006% (n = 340,000); AID 504937, 2011; note: potency is the fitted concentration of half-maximal effect
Target sequence (P17405 47-631 limits assumed): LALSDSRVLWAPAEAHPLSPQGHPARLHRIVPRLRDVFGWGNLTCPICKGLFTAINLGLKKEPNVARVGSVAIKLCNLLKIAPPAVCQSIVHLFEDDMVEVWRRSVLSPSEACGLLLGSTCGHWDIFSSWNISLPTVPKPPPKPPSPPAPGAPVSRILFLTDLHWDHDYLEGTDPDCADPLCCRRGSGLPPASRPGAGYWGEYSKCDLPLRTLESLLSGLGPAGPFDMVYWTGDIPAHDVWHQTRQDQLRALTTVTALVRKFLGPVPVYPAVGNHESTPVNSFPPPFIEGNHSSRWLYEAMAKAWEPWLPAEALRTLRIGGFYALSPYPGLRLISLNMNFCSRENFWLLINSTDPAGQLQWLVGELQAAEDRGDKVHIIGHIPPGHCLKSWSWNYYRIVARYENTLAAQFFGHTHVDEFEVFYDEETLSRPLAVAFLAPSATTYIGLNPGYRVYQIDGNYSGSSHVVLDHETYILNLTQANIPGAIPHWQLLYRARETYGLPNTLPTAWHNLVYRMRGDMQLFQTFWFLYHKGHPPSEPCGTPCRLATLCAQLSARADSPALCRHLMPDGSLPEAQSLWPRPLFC
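Fluorogenic HMU-PC substrate (9 uM final) is turned over by placental ASM in 60 min at 37 C after a 10 min compound preincubation. Reaction ended by alkaline stop (pH 10), with fluorescence read at 386/447 nm.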
TDP1 cell CPT: qHTS for Inhibitors of human tyrosyl-DNA phosphodiesterase 1 (TDP1): qHTS in cells in presence of CPT. chicken DT40 Tdp1-/-;hTDP1 cells + 20 nM CPT, ATP luminescence, 48 h. Potency, µM (series often up to 46.2 µM), for the others: at the top dose activity change, negative = growth inhibition, usual class: inhibitors. actives 12% (n = 420,000); note: potency is the fitted concentration of half-maximal effect; % is set by controls: 0 for no effect and ±100 for the full control effect; nearly all actives have a fitted effect of over 55% in size
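Chicken DT40 Tdp1-/- cells stably complemented with human TDP1 were seeded at 400 cells/well in medium containing 20 nM camptothecin, exposed to pin-transferred compounds, and grown at 37 °C for at least 48 hr. Viability was read as ATP luminescence.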
DT40 TDP1 no CPT: qHTS for Inhibitors of human tyrosyl-DNA phosphodiesterase 1 (TDP1): qHTS in cells in absence of CPT; DT40 Tdp1-/- hTDP1 cells, no CPT, ATP luminescence, 48 h; Potency, µM (doses to about 46.2 µM), inactives show at the top dose activity change, negative = growth inhibition, most hits filed as inhibitors; actives 15% (n = 420,000); note: potency is the fitted concentration of half-maximal effect; % is set by controls: 0 for no effect and ±100 for the full control effect; nearly all actives have a fitted effect of over 55% in size
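Seeded 400 DT40-hTDP1 cells/well (vehicle DMSO, no 20 nM CPT); pinned compounds; ≥48 hr at 37 °C; CellTiter-Glo luminescence as viability measure.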
IL-1B inflam inh: qHTS for Inhibitors of Inflammasome Signaling: IL-1-beta AlphaLISA Primary Screen; THP-1 LPS/ATP IL-1B secretion, AlphaLISA, 16 h; stronger effect = lower value; actives 4.7% (n = 360,000); activity change, % at 57.5 µM; in the data active = activity change below about -50%; inconclusive = mostly about -30% to -49%; note: % is set by controls: 0 for no effect and ±100 for the full control effect
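Secreted IL-1B measured by AlphaLISA bead assay after 16 h compound exposure of THP-1 cells; compounds (final up to 57.5 uM) added 1 h before LPS (250 ng/mL) and ATP (1.25 mM) stimulation; lower signal means less secretion.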
TGFb inhibitor: qHTS for Inhibitors of TGF-b; Potency, µM (doses to about 46.1 µM), for inactives: top-dose activity, negative = inhibition, hits mostly inhibitors; actives 1.2% (n = 410,000); HepG2 CAGA-GFP TGF-b/SMAD3 reporter, GFP fluorescence, 18 h; TGF-beta stimulated, 500 pg/mL final; note: potency is the fitted concentration of half-maximal effect; % is set by controls: 0 for no effect and ±100 for the full control effect; nearly all actives have a fitted effect of over 65% in size
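First, reporter cells (HEPG2 CAGA-GFP) rested 2 h at 37 degrees C. Next, compounds were pinned in and TGF-beta added to 500 pg/mL final. After 18 h, GFP was imaged per cell and summed per well.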
An asterisk follows results filed as active; i = inactive; ? = inconclusive; . = no result shown; [ ] = remark or other dose. Unless noted, calls come from the whole dose curve; as a rule, active = well fitted curve in the direction sought with a large enough effect; inconclusive = small, poorly fitted or top-dose-only effect, or another doubt; inactive = no such curve, though single readings can be large; an effect the other way counts as inactive or inconclusive.

SMILES	HepG2 viability	ASM inhibitor	TDP1 cell CPT	DT40 TDP1 no CPT	IL-1B inflam inh	TGFb inhibitor
Cc1onc(-c2ccccc2)c1NC(=O)Nc1c(-c2ccccc2)noc1C	2%	-2%	4%	-24%	28	21%
CCOc1ccc(S(=O)(=O)NCc2cccnc2)cc1C(C)C	-24%	3%	?	?	15	-8%
CCOC(=O)C1(CC2CC2)CCN(Cc2cn[nH]c2-c2ccccc2)CC1	-2%	6%	-13%	13%	0	7%
CC1Cc2ccccc2N1C(=O)C1CCCN(S(=O)(=O)c2cccc3nsnc23)C1 (configuration not stated)	-15%	-3%	?	15µM*	-13	-12%
c1csc(C2Nc3cccc4cccc(c34)N2)c1	0%	-7%	16µM*	?	-27	0%
Cc1ccc2cc(CN(CC3CCCO3)S(=O)(=O)c3cccc4nsnc34)c(=O)[nH]c2c1 (configuration not stated)	2%	-4%	?	18µM*	2	-5%
Nc1c(N(CCC2=CCCCC2)C(=O)CCCOc2ccccc2)c(=O)[nH]c(=O)n1Cc1ccccc1	3%	5%	-6%	-28%	-10	-11%
CCOC(=O)c1cc(S(=O)(=O)N2CCN(c3cccc(OC)c3)CC2)[nH]n1	-40%	.	?	?	.	?
C=CCn1c(O)c(N=NC(=S)Nc2ccccc2F)c2ccccc21	-37%	-19%	4.1µM*	2.6µM*	77	?
Cc1ccc(NC(=O)Nc2cccs2)cc1	-33%	0%	16µM*	26µM*	-17	-8%
CN(CC(=O)Nc1ccc(Cl)c(Cl)c1)CC(=O)N1CCc2ccccc21	-49%	.	-21%	?	-21	?
COc1ccc(C(=O)n2c(N)nc3ccccc32)cc1OC	-22%	-2%	?	?	0	3%
CCCSc1ncc(Cl)c(C(=O)N2CCN(c3ccc(OC)cc3)CC2)n1	-10%	.	?	?	.	.
O=C1C2CC=CCC2C(=O)N1c1ccc(OCC(O)Cn2nnc3ccccc32)cc1 (configuration not stated)	2%	-1%	?	23µM*	50	?
COc1ccc(C(=O)Nc2cccc(OCc3cc(=O)n4c5c(sc4n3)CCCC5)c2)cc1OC	-8%	.	-6%	?	.	2%
N#Cc1ccsc1NC(=O)CN1CCCCCC1	-2%	2%	-27%	?	41	0%
CCCN(CCC)C(=O)Cn1c(=O)c2ccccc2n2c(=S)sc(-c3ccccc3C)c12	-2%	0%	10µM*	15µM*	21	-12%
CCOc1cc(/C=N\NC(=O)c2ccc(NC(=O)CC)cc2)ccc1OC(=O)c1ccccc1	-2%	-2%	18µM*	?	-11	0%
Cc1ccccc1CC1(CO)CCCN(C(=O)Cc2c(F)ccc(F)c2F)C1 (configuration not stated)	-5%	2%	16µM*	?	-8	-29%
COCCn1c(SCC(=O)Nc2cc(C)on2)nc2cc(Cl)ccc2c1=O	3%	2%	-5%	?	0	?
Cc1ccc(Cl)cc1-n1ncc2c(NCCc3ccccc3)ncnc21	-58%	.	16µM*	21µM*	.	?
CC(C(=O)Nc1ccc(O)cc1)c1cccc(C(=O)c2ccccc2)c1 (configuration not stated)	-2%	-3%	?	21µM*	-51*	-16%
CCOC(=O)c1ccc(NC(=O)CC2S/C(=N/N=C/c3c[nH]c4ccccc34)NC2=O)cc1 (configuration not stated)	-28%	-5%	-23%	?	-68*	-23%
COc1cc(NC(=O)c2cc(Cl)ccc2Cl)ccc1NC(=O)c1cc2ccccc2o1	-28%	.	5.8µM*	4.6µM*	.	-21%
CC(C)(C)NCC(O)COc1ccccc1C(=O)CCc1ccccc1 (configuration not stated)	-44%	0%	16µM*	15µM*	-77*	?
SMILES	HepG2 viability	ASM inhibitor	TDP1 cell CPT	DT40 TDP1 no CPT	IL-1B inflam inh	TGFb inhibitor
CC(C)CCn1c(SCc2cccc(F)c2)nc2ccsc2c1=O	-29%	.	?	?	.	?
Cc1ccc(Cn2c(=O)n(Cc3ccco3)c(=O)c3oc4ccccc4c32)cc1	-14%	.	-6%	-10%	.	-32%
O=C(NC(Cc1c[nH]c2ccccc12)C(=O)N/N=C/c1ccc(Cl)cc1)c1cccs1 (configuration not stated)	5%	-21%	12µM*	?	-66*	?
CCOC(=O)C[C@@H]1OC2CCCCC2N1S(=O)(=O)c1ccc(C)cc1 (some centres not stated)	.	.	26µM*	?	14	.
Fc1cccc(Cc2c(-c3cccc(Br)c3)nc3ccc(Br)cn23)c1	-26%	.	-29%	?	35	?
Cc1cccc(C)c1NC(=O)CN1CCC(Cc2ccccc2)CC1	-17%	.	21µM*	13µM*	18	-5%
COc1ccc(OC)c(NC(=O)/C=C/c2ccccc2[N+](=O)[O-])c1	-48%	-4%	-11%	?	-26	-7%
CC(C)C(C(=O)O)N1C(=O)C2C3CCC(C3)C2C1=O (configuration not stated)	-26%	.	-2%	0%	7	5%
CCN(CC)c1ccc(NC(=O)c2ccco2)c(C)c1	-2%	6%	?	?	-11	1%
CCN1/C(=C/c2ccc3ccccc3[n+]2CC)C=Cc2ccccc21	10µM*	-23%	1.6µM*	1.5µM*	-55*	1.8µM*
Cc1ccc(S/C=C\C(=O)c2ccccc2)cc1	-9%	7%	21µM*	21µM*	-103*	?
CCOc1cc(N2CCOCC2)c(OCC)cc1NC(=O)CN1CCc2ccccc2C1	-12%	-1%	23µM*	18µM*	2	-13%
Cc1ccc(S(=O)(=O)N(C)C)cc1NC(=O)COc1ccccc1C(=O)Nc1ccccc1	-15%	-19%	13µM*	9.2µM*	-13	-25%
COc1ccc(C(=O)Nc2ccc3c(c2)CCCN3C(=O)c2cccs2)c(OC)c1	-6%	0%	8.2µM*	12µM*	7	-11%
CCNc1ncc2nc(C)c(=O)n(CCc3ccccc3)c2n1	.	.	7.3µM*	?	.	.

Source: PubChem
